Drawing on PubChem BioAssay (NCI), this text covers growth for seven compounds.

About 83,000 compounds went through this panel and 20% of them were active in at least one assay; those are over-represented in the sample as a whole.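 Compound tested at a single concentration for 48 hours in 96-well plates; a percent growth value below 10 was scored as active.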 A number with no mark means an inactive call. The source made the active and inactive calls.

Test systems include DU-145 prostate; K-562 leukemia; MALME-3M melanoma; MDA-MB-231 breast; RXF 393 renal; SF-268 CNS; SF-295 CNS; SF-539 CNS; UACC-257 melanoma; M14 melanoma; HCT-15 colon; HT29 colon; SNB-75 CNS; SNB-19 CNS; U251 CNS; PC-3 prostate; SK-MEL-5 melanoma; UACC-62 melanoma; LOX IMVI melanoma; SK-MEL-28 melanoma.
Holding throughout (assay): NCI-60 one-dose screen, 48 h (100 = growth as untreated, 0 = no growth, -100 = all killed)
What all share (details): 10 µM unless noted

On to `Cc1ccc(NS(=O)(=O)c2ccc3c(c2)C2OCCC2C(c2ccc(C(=O)C(C)C)cc2)N3)cc1C` (stereo not given), for which the growth with DU-145 prostate is 60.9%; in the assay on K-562 leukemia, 33.6%; with MALME-3M melanoma, 17.1%; in the assay on MDA-MB-231 breast it was 76.5%; with RXF 393 renal, 65.4%; in the assay on SF-268 CNS, 57.8%. The growth was 31.9% in the assay on SF-295 CNS; 66% with SF-539 CNS; 23.9% in the assay with UACC-257 melanoma; 50% in the assay with M14 melanoma; 32.3% with HCT-15 colon; 44.9% in the assay with HT29 colon. For the same compound, the growth in the assay on SNB-75 CNS is 61.8%; in the assay on SNB-19 CNS it was 68.2%; with U251 CNS, 49.1%; with PC-3 prostate, 28.8%; in the assay on SK-MEL-5 melanoma, -32.4% (active); with UACC-62 melanoma, 47.2%. Further, the growth in the assay with LOX IMVI melanoma was 64.2%; in the assay with SK-MEL-28 melanoma, 51.3%.
As to `O=C(CSc1nnc(-c2ccc(NC(=O)c3cccnc3)cc2)o1)Nc1cccc(Br)c1`, the growth is 102% with DU-145 prostate; 66.3% in the assay on K-562 leukemia; 93.1% in the assay with MALME-3M melanoma; 93% with MDA-MB-231 breast; 111% with RXF 393 renal; 102% with SF-268 CNS. For the same compound, the growth in the assay with SF-295 CNS was 87.2%; in the assay with SF-539 CNS, 70.6%; in the assay with UACC-257 melanoma, 102%; with M14 melanoma, 101%; in the assay with HCT-15 colon, 90.6%; in the assay with HT29 colon, 107%. Besides, the growth was 72.1% with SNB-75 CNS; 62.9% in the assay with SNB-19 CNS; 68.7% in the assay on U251 CNS; 82.8% in the assay on PC-3 prostate; 92.9% in the assay on SK-MEL-5 melanoma; 104% in the assay with UACC-62 melanoma. Further, the growth with LOX IMVI melanoma was 93.6%; in the assay with SK-MEL-28 melanoma, 110%.
On to `CCN1CCN(c2cc(C)nc(NCc3cc(Nc4ccnc5cc(Cl)ccc45)ccc3F)n2)CC1`, for which the growth in the assay with DU-145 prostate is 50.7%; in the assay with K-562 leukemia it was 4.69% (active); with MALME-3M melanoma it was 107%; in the assay with MDA-MB-231 breast it was 26.4%; in the assay on RXF 393 renal, 58.5%; in the assay with SF-268 CNS, 58%. The growth with SF-295 CNS was 31%; in the assay with SF-539 CNS it was 55.7%; in the assay on UACC-257 melanoma it was 69.2%; in the assay with M14 melanoma, -64.3% (active); in the assay on HCT-15 colon it was 15.9%; in the assay with HT29 colon it was -5.84% (active). Besides, the growth is 79% in the assay on SNB-75 CNS; 68.3% in the assay on SNB-19 CNS; 59.8% with U251 CNS; 57.6% in the assay with PC-3 prostate; -85.5% (active) in the assay with SK-MEL-5 melanoma; 86.3% with UACC-62 melanoma. Besides, the results for the growth in the assay on LOX IMVI melanoma and in the assay on SK-MEL-28 melanoma were 8.07% (active) and 93.3%, respectively.
As to `COc1cc(Cn2ncc3ccc(NC(=O)c4cc5ccccc5oc4=N)cc32)cc(OC)c1OC`, the growth in the assay with DU-145 prostate is 88.5%; with K-562 leukemia, 16.3%; with MALME-3M melanoma it was 54%; in the assay on MDA-MB-231 breast, 54.4%; with RXF 393 renal, 73.3%; with SF-268 CNS it was 85.8%. For the same compound, the growth in the assay with SF-295 CNS is 63.6%; in the assay with SF-539 CNS, 29.5%; with UACC-257 melanoma it was 98.8%; with M14 melanoma, 29.5%; in the assay on HCT-15 colon, 27.2%; with HT29 colon, 15.8%. The growth with SNB-75 CNS is 90.9%; in the assay with SNB-19 CNS, 70.9%; with U251 CNS, 62.9%; in the assay with PC-3 prostate, 47.1%; with SK-MEL-5 melanoma, 61.6%; with UACC-62 melanoma, 55.2%. Besides, the growth with LOX IMVI melanoma was 63.6%; with SK-MEL-28 melanoma it was 51.3%.
With `Cc1ccccc1NC(=O)N/C(N)=N/c1nc(-c2cccc([N+](=O)[O-])c2)cs1`, the growth in the assay with DU-145 prostate is 69.3%; in the assay with K-562 leukemia, 9.08% (active); with MALME-3M melanoma, 33%; in the assay on MDA-MB-231 breast it was 50.4%; in the assay with RXF 393 renal, 56.7%; in the assay on SF-268 CNS, 64%. The growth was 15.8% with SF-295 CNS; 41.1% in the assay with SF-539 CNS; 51.5% with UACC-257 melanoma; 19% in the assay on M14 melanoma; 24.8% in the assay with HCT-15 colon; 17.1% in the assay on HT29 colon. Also, the growth in the assay with SNB-75 CNS is -9.74% (active); with SNB-19 CNS, 44.1%; in the assay on U251 CNS it was 40.4%; with PC-3 prostate it was 58%; with SK-MEL-5 melanoma it was 49.3%; with UACC-62 melanoma it was 34.1%. Also, the growth in the assay with LOX IMVI melanoma was -10.5% (active); with SK-MEL-28 melanoma, 54.1%.
As for `Cc1ccc(S(=O)(=O)Oc2cc(OS(=O)(=O)c3ccc(C)cc3)cc(OS(=O)(=O)c3ccc(C)cc3)c2)cc1`, the growth in the assay with DU-145 prostate is 108%; in the assay with K-562 leukemia it was 94.4%; with MALME-3M melanoma it was 133%; in the assay on MDA-MB-231 breast, 92.2%; in the assay with RXF 393 renal, 99.6%; in the assay on SF-268 CNS, 99%. The growth in the assay with SF-295 CNS was 86.9%; in the assay on SF-539 CNS, 95%; in the assay on UACC-257 melanoma, 104%; in the assay on M14 melanoma, 108%; with HCT-15 colon, 98.1%; in the assay with HT29 colon, 98.7%. In addition, the growth in the assay with SNB-75 CNS is 95.4%; with SNB-19 CNS, 104%; in the assay with U251 CNS it was 108%; in the assay on PC-3 prostate, 86.9%; in the assay with SK-MEL-5 melanoma, 94.4%; in the assay with UACC-62 melanoma, 86.1%. Further, the growth with LOX IMVI melanoma is 98.1%; in the assay with SK-MEL-28 melanoma, 112%.
Consider `Cc1cc(NCc2cc(Nc3ccnc4cc(Cl)ccc34)ccc2F)nc(Cl)n1`, for which the growth is 60% in the assay with DU-145 prostate; 19.8% with K-562 leukemia; 76.8% with MALME-3M melanoma; 43.5% with MDA-MB-231 breast; 62.9% in the assay with RXF 393 renal; 72.2% in the assay with SF-268 CNS. Further, the growth in the assay with SF-295 CNS is 34.2%; in the assay with SF-539 CNS it was 73.3%; in the assay on UACC-257 melanoma it was 35.7%; in the assay with M14 melanoma, 38.7%; in the assay with HCT-15 colon, 27%; with HT29 colon, 28.1%. Moreover, the growth is 71.5% with SNB-75 CNS; 58.3% with SNB-19 CNS; 44.8% in the assay on U251 CNS; 34.9% with PC-3 prostate; 3.73% (active) in the assay with SK-MEL-5 melanoma; 45.2% in the assay with UACC-62 melanoma. Besides, the growth is 34.9% in the assay with LOX IMVI melanoma and 72.1% with SK-MEL-28 melanoma.
